# PDI turbidity: blocks human protein disulfide isomerase activity; P07237; inhibition, % at 10 µM; PDI insulin aggregation turbidity, A650, 90 min; 350,000 compounds, 0.052% hits;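 active means mean inhibition across replicates of 30% or more, whatever share of single replicates reach that level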
# PglD inh: inhibitors of Campylobacter jejuni PglD acetyltransferase. 360,000 compounds, 0.098% hits. purified PglD enzyme, DTNB colorimetric CoA detection. inhibition, % at 12.5 µM; in the data active means inhibition above about 16%, passing the limit was not always enough
# ERp5 inh: blocks human ERp5 reductase activity on insulin | inhibition, % at 9.99 µM | 350,000 compounds, 0.05% hits | Q15084 | ERp5 insulin aggregation, absorbance 650 nm, 90 min;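 active means mean replicate inhibition above about 25%, with every replicate also reaching it, limit read from the data, passing the limit was not always enough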
# ARNT-TACC3 inh: disrupts binding between human ARNT and TACC3. inhibition, % at 9.99 µM. Q9Y6A5. AID 623870. 390,000 compounds, 0.66% hits. AlphaScreen His-ARNT PAS-B/GST-TACC3 binding, luminescence; TACC3 fragment carries E629A point mutation;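 active means mean inhibition of replicates at least 50% and at least half of replicates each reaching 50%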;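 further: 0% = complete ARNT plus TACC3 wells and 100% = ARNT alone without TACC3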
# ALR inh: inhibitors of human sulfhydryl oxidase ALR; P55789; purified ALR, DTT oxidation, H2O2 HRP-luminol luminescence; 290,000 compounds, 3.8% hits; inhibition, % (test concentration not listed);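 active means mean replicate inhibition above about 79%, with every replicate also reaching it, limit read from the data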
# Target sequence (P55789 whole entry, looked up): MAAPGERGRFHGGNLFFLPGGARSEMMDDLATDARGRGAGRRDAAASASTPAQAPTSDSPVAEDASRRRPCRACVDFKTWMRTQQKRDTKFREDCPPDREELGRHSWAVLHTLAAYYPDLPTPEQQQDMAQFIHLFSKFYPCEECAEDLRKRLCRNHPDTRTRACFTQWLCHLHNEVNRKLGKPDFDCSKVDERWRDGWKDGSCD
# CendR NRP1 mod: modulators of CendR peptide binding to human neuropilin-1; inhibition, % at 25 µM; AID 602438; 360,000 compounds, 0.85% hits; FAM-RPARPAR peptide binding to NRP-1, fluorescence polarization; O14786;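 active means inhibition or corrected inhibition above about 18%, plus a signal ratio from 0.5 to 1.5, limit read from the data, passing the limit was not always enough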
# * hit, by the source's call; . = no result given; ! = not active in a repeat. The sample as a whole holds a higher share of hits than the screen did.
SMILES,PDI turbidity,PglD inh,ERp5 inh,ARNT-TACC3 inh,ALR inh,CendR NRP1 mod
COc1cccc(-c2nc(CS(=O)(=O)CC(=O)N3CCOCC3)c(C)o2)c1,9,-6,0,-6,21,6
CCCS(=O)(=O)N1CCCC(C(=O)NCCN(CC)c2ccccc2)C1 (stereo unspecified),0,.,.,-3,99*,-2
N#C/C(=C\c1ccc([N+](=O)[O-])cc1)C(=O)Nc1ccccc1O,8,.,-1,6,86*,-16
CCOC(=O)c1sc(N/N=C/c2ccc(N(C)C)cc2)nc1C,1,-1,9,-8,-3,5
O=C(N/C(=C/c1ccco1)C(=O)N1CCCCCC1)c1ccccc1,15,-3,4,4,25,-10
C[C@@H]1CCCCO[C@H](CN(C)Cc2ccc(Cl)c(Cl)c2)[C@@H](C)CN([C@H](C)CO)C(=O)c2cc(NC(=O)Nc3cccc4ccccc34)ccc2O1,.,13,0,-5,.,.
N#CCC(=O)Nc1ccc(C(=O)NCc2cccc(Cl)c2)cc1,3,0,0,1,98*,-21
CCO[C@@H]1OC(C(=O)NCc2ccccc2)=C[C@H](c2coc3ccccc3c2=O)[C@H]1CCCO,8,-3,-5,3,1,20*
COc1ccc(/C=N/Nc2cc(C)nc3ccc(OC)cc23)c(OC)c1,24,-30,0,12,86*,19
CC(C)(C)NC(=O)c1cnn2c1NC(c1ccc(F)cc1)CC2C(F)(F)F (stereo unspecified),-4,-187,.,15,-4,0
Cc1nnc(NC(=O)CSc2nc3c(c(=O)n2C)SC(C)C3)s1 (stereo unspecified),.,0,-13,-2,-11,11
C[C@@H]1CN([C@H](C)CO)C(=O)c2cc(NC(=O)Cc3ccccc3)ccc2O[C@@H](C)CCCCO[C@@H]1CN(C)S(=O)(=O)c1cccs1,.,-2,.,15,.,.
CN1C2CCC1CC(NC(=O)CSCc1ccc(Cl)cc1Cl)C2 (stereo unspecified),1,.,5,1,98*,6
COc1ccc(-n2c(SCc3cccnc3)nc3c(c2=O)SCC3)cc1OC,-6,9,-2,0,.,12
C[C@H]1CN([C@@H](C)CO)C(=O)c2cccc(NC(=O)c3cnccn3)c2O[C@H]1CN(C)CC1CCCCC1,.,1,1,-21,.,.
O=C(NCc1ccc(F)cc1)[C@H]1N[C@H]2c3ccc(-c4ccccc4)c(=O)n3C[C@H]2[C@@H]1CO,.,0,-3,-2,.,.
O=C(C[C@H]1C=C[C@H](NC(=O)Nc2ccc3c(c2)OCO3)[C@H](CO)O1)NCc1ccccc1,.,1,4,0,.,.
COCCN1C=C(C(=O)OC)C(c2ccccc2Cl)C(C(=O)OC)=C1,1,-3,5,-1,12,22*
S=c1nc(-c2ccccc2Cl)[nH][nH]1,-12,5,0,-5,99*,-2
Cc1noc(C)c1S(=O)(=O)Nc1ccc2c(c1)C(=O)N([C@@H](C)CO)C[C@H](C)[C@H](CN(C)C(=O)Cc1ccccc1)OCCCC[C@H](C)O2,.,-4,20,-8,.,.
O=C(NCC1CCCCC1)c1ccc(F)c(S(=O)(=O)N2CCOCC2)c1,-7,3,1,1,4,21*
COCCNC(=O)C(=O)Nc1ccc(Br)cc1,7,0,.,-11,-11,-14
NC(=O)C1CCN(C(=O)CSc2nc3ccccc3s2)CC1,-5,-1,-11,.,98*,5
O=C(NNC1=NS(=O)(=O)c2ccccc21)c1ccc(Cl)cc1,10,.,1,2,89*,-10
CN(C)c1ccc(/C=N/NC(=O)CCC(=O)NCc2ccccc2)cc1,-8,.,.,-9,87*,-6
SMILES,PDI turbidity,PglD inh,ERp5 inh,ARNT-TACC3 inh,ALR inh,CendR NRP1 mod
Cn1c(N/N=C/c2c[nH]c3ccccc23)nc2ccccc21,4,1,.,33,98*,-7
CN(C)CCOC(c1ccc(Cl)cc1)c1ccccn1 (stereo unspecified),2,2,0,-3,7,21*!
C[C@@H](NC(=O)c1nc[nH]c1C(=O)N[C@@H](Cc1ccccc1)C(=O)OCc1ccccc1)c1ccccc1,-5,-4,0,1,-5,12
CCOc1ccc(C(=O)CN2CCN(S(=O)(=O)c3ccc(Cl)cc3)CC2)cc1,1,5,.,2,2,8
Cc1ccc(Nc2c(-c3ccccc3O)nc3cnccn23)cc1,-6,.,-7,1,99*,1
CCN1C(=O)/C(=C/c2ccc(N3CCCC3)cc2)NC1=S,-8,.,.,-1,97*,132
O=C(/C=C/CCc1ccc2c(c1)OCO2)N1CCCCC1,.,2,9,-3,.,23*
COc1cccc(C#Cc2ccc3c(c2)[C@H]2[C@H](CCN2S(=O)(=O)c2cccc(OC)c2)[C@H](CO)N3)c1,.,.,-7,.,.,.
CC1N(C)c2cc(NC(=O)c3ccco3)ccc2C1(C)C (stereo unspecified),7,.,6,15,98*,-115
CCOC(=O)c1c(C)oc2c1c(C=NC1CCS(=O)(=O)C1)c(O)c1ccccc12 (stereo unspecified),6,6,.,6,-32,-7
CCC(=O)N(C)C[C@@H]1Oc2cc(C#CC(C)C)ccc2S(=O)(=O)N([C@@H](C)CO)C[C@@H]1C,.,-1,-5,-2,.,.
Cn1c(N)c(C(=O)Nc2ccccc2F)sc1=S,16,-4,3,11,99*,-4
COc1ccc(Cc2c(N)nc(N)nc2N)cc1,5,3,.,1,-4,5
COCCCNC(=S)N(CCCN(C)C)Cc1cc2cc3c(cc2[nH]c1=O)OCCO3,-3,4,1,2,-2,-1
CCCSc1ccc(C(=O)Nc2ccc(Cl)cc2)cn1,-7,.,-3,15,-5,28*
O=C(COC(=O)c1cccc(F)c1)Nc1cccc(S(=O)(=O)N2CCOCC2)c1,0,5,0,.,.,-3
CCN(CC)S(=O)(=O)c1ccc(N=Nc2c(C)[nH]n(C(N)=S)c2=O)cc1,-1,-8,.,13,95*,7
C/C=C/C(=O)OCC(=O)Nc1ccc(SC(F)F)cc1,1,0,2,1,99*,10
ClCC1=Nc2cccc3cccc(c23)N1,.,.,.,.,99*,.
COc1cc(NS(=O)(=O)c2ccc(C)c(C)c2)c(OC)cc1Cl,3,0,.,-5,-1,27*
O=C(CSC1=NNC(c2ccccn2)S1)Nc1ccc(C(F)(F)F)cc1 (stereo unspecified),2,4,-5,76*,.,3
C[C@@H]1CN([C@H](C)CO)C(=O)c2cc(C#C[C@@H](C)O)cnc2O[C@H]1CN(C)C(=O)Cc1ccncc1,.,-2,-3,6,.,.
COCCNC(=O)/C(C#N)=C/c1cc(Br)c(O)c(OC)c1,4,.,3,1,83*,-25
CCOC(=O)c1[nH]c2ccccc2c1N=CN(C)C,6,.,.,-9,99*,8
CC(C)NC(=O)N(C)C[C@@H]1Oc2ccc(NC(=O)Cc3ccccc3)cc2CC(=O)N([C@@H](C)CO)C[C@H]1C,.,-2,-3,-1,.,.
Oc1cccc(/C=N/NC(=S)Nc2cccnc2)c1O,1,.,.,66*,90*,-28
